Laboratory results: the supplement of paper PMC3334620
Over roughly 33,000 sequences, “E-score (-0.5 to 0.5)” has its median near -0.043; the highest 2% begin near 0.37. For the sample, the highest values were picked, then their nearest neighbours and some sequences at random.

The sequences below were run against T1, Upc2 (UniProt Q12151) (assay: PBM E-score (8-mer binding enrichment) (E-score (-0.5 to 0.5)); higher = stronger / more preferred TF binding). Details: protein concentration: 200 nM; construct: GST-full length.
T1 sequence: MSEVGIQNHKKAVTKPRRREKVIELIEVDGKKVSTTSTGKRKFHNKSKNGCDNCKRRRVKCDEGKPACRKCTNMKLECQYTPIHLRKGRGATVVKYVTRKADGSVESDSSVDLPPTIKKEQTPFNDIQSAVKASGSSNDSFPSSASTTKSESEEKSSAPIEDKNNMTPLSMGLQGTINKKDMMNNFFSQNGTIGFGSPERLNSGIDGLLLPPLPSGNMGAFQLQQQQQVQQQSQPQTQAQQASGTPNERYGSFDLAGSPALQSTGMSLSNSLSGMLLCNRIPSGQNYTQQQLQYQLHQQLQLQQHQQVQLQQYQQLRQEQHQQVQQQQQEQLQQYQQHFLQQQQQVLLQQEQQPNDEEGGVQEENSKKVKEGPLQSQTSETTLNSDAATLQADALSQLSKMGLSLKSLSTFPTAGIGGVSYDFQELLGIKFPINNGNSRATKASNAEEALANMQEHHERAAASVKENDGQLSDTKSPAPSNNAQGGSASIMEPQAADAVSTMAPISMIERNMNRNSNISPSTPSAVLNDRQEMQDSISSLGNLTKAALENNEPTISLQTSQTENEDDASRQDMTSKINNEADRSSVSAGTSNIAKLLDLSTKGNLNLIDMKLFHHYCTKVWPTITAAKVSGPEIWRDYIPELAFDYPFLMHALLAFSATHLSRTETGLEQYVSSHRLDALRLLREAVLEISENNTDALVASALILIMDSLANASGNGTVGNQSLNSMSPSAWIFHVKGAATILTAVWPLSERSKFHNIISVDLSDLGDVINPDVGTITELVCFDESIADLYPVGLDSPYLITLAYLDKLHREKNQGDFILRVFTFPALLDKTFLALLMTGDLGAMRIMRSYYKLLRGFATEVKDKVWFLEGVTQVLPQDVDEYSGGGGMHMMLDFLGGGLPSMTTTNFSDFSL
Description: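 Universal 'all 10-mer' protein binding microarrays (Agilent AMADID 015681) probed with GST-tagged S. cerevisiae TFs (full-length or DBD) made by in vitro transcription/translation (PURExpress), about 100-200 nM. Bound TF was detected with fluorescent anti-GST. Each ungapped 8-mer (which stands for itself and its reverse complement) is scored by the PBM enrichment score (E-score), a modified Wilcoxon-Mann-Whitney statistic from -0.5 to +0.5, computed with the Universal PBM Analysis Suite. Scale: above 0.35 generally sequence-specific binding.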

In order of falling “PBM E-score” value:
1. CGTTTAGC  0.48
2. GCGTCGTA  0.468
3. CGTTTAGA  0.466
4. ACGTCGTA  0.458
5. CCGTCGTA  0.457
6. ACGATCGT  0.438
7. ACGAACGA  0.435
8. TACGATGA  0.433
9. CGTTTGGA  0.428
10. GCGAACGA  0.418
11. CATCGTTC  0.416
12. CGTAAAGA  0.412
13. CAGTACGA  0.411
14. CGTTTGGC  0.409
15. AAGTACGA  0.407
16. CCCATACG  0.407
17. ACGAGCTC  0.404
18. CGTAAAGC  0.403
19. TAGTACGA  0.401
20. ACCATACG  0.399
21. CGTTTGAG  0.396
22. AATCGTTC  0.396
23. CGTTTGCA  0.395
24. ACTGAACG  0.395
25. ACGAGCTA  0.394
26. CCTGAACG  0.394
27. AACGATTC  0.393
28. AACGATGG  0.391
29. AACGATTG  0.391
30. AACGATGT  0.388
31. AACGATGA  0.387
32. ACGAACGG  0.387
33. ACGAAGGA  0.379
34. GAGTACGA  0.375
35. AAGATCGT  0.371
36. TCGAACGA  0.368
37. AACGATTA  0.364
38. CGTTTGAC  0.363
39. ACGAGCTG  0.36
40. AACGATGC  0.352
41. ACGATCGC  0.352
42. CGTTTGAA  0.35
43. CGTTTGTC  0.34
44. CATCGTTA  0.324
45. CGTTTGCC  0.323
46. ACGAACGC  0.323
47. ACGAACGT  0.32
48. ACGAACAG  0.314
49. ACGATCGG  0.295
50. AATCGTTA  0.292
51. ACGAAGGG  0.287
52. CACGATTC  0.258
53. CAGTACGG  0.257
54. TCGGAAAA  0.234
55. TCGCAAAA  0.216
56. GCGAGCTA  0.207
57. ACGTGCTA  0.207
58. ACGTCGTC  0.206
59. CCGAGCTC  0.197
60. GTAATATA  0.197
61. GCGTCGCA  0.19
62. AGCGATTC  0.181
63. ATCCGAGG  0.18
64. CACGATGA  0.169
65. AACGGTTC  0.166
66. CGGTTTAG  0.161
67. GCGAACGC  0.158
68. AAGTACGT  0.154
69. AAGATCGC  0.148
70. ATAAGATA  0.146
71. AATCGTTG  0.142
72. GCGAACAA  0.139
73. TTTAGAAA  0.133
74. AAGTACGC  0.115
75. GCTCTTAA  0.108
76. ATCGATTG  0.0896
77. GGTAAAGA  0.0863
78. CCGTCGTC  0.0861
79. ATCGCAGC  0.085
80. CACGATGC  0.0841
81. ACCGATGA  0.0812
82. ACCGATTG  0.0763
83. TACAGGAA  0.0741
84. ACGTCGTG  0.0636
85. ACCAGAAC  0.0633
86. GGTTTGCA  0.0633
87. CACGATGG  0.0566
88. CATCGTGC  0.054
89. CCCATACC  0.0537
90. ATTACCGC  0.0457
91. ATTCCATC  0.0445
92. ACTAACCT  0.042
93. ATTCTGTA  0.0418
94. CAGTACGC  0.037
95. ACTGAACA  0.0269
96. CGTCTATA  0.0202
97. CCGAGCTA  0.0202
98. CCGTCGGA  0.0146
99. GGATTTAC  0.00936
100. TAAAATCA  0.0046
101. TAGTACAA  0.00376
102. AGTTTAGC  0.00286
103. GACGATGA  -0.00259
104. GCTTAGCA  -0.00347
105. AGTTTAGA  -0.00847
106. GGTTTGGA  -0.0119
107. AGTTTGGA  -0.014
108. AGTTTGGC  -0.015
109. GACGATGC  -0.0158
110. AACGTCAC  -0.0182
111. GCGTCGAA  -0.0193
112. AGTAAAGC  -0.0204
113. CTTATGCC  -0.0216
114. AGAGCATA  -0.0221
115. CATTTAGC  -0.0255
116. ACTGAACT  -0.0256
117. CCTGAACA  -0.0282
118. ACTTATTC  -0.0293
119. GAGTACGC  -0.0301
120. GATGGGAA  -0.0309
121. ATGTCATG  -0.0317
122. TAATTACA  -0.0323
123. ATTGGTTA  -0.0342
124. ACCATACA  -0.0345
125. ACAAATTC  -0.0428
126. ACTAAGAA  -0.0494
127. ATCGATGA  -0.0519
128. AAGATCGG  -0.0541
129. GGTTTAGA  -0.055
130. GAGTACAA  -0.0557
131. CCGAAGGA  -0.0603
132. AGGATAGG  -0.0689
133. CCTAAAGC  -0.082
134. GGGCTGTA  -0.0846
135. CATGGATA  -0.0903
136. ACTCAGTC  -0.097
137. ACCATACC  -0.0989
138. TGAAATCA  -0.103
139. TCGGTGCA  -0.104
140. CGCTACAG  -0.105
141. TACCATGA  -0.108
142. GACTGATC  -0.118
143. GCTGCAGC  -0.125
144. ATCATCTG  -0.129
145. CGGAAGAG  -0.146
146. CCTGAACC  -0.146
147. CAGTTGTC  -0.147
148. TAGTACCA  -0.148
149. AACTACCT  -0.152
150. CGGGAGGA  -0.157
151. GGGTTCAA  -0.157
152. CAACAAGC  -0.163
153. GGTGTCAA  -0.169
154. AACTTTGT  -0.172
155. CTTCATCC  -0.177
156. TGTTAGAA  -0.177
157. TTGACCAA  -0.179
158. CAGAGAGC  -0.203
159. CCAGTTAC  -0.21
160. AGTGAGTC  -0.211
161. AGTAAAGA  -0.212
162. GATTCCCC  -0.214
163. CCTTCCAA  -0.216
164. CCAGTGAC  -0.217
165. GGACTACA  -0.219
166. CCCATACA  -0.22
167. AGCAGATG  -0.221
168. CAGAGATG  -0.222
169. CCCGCAAG  -0.239
170. CCCTACTA  -0.242
171. AGCAGAAG  -0.255
172. AAAGGGCC  -0.285
173. AGTCCTGA  -0.291
174. TCTGATCA  -0.317
175. AGGGTAGG  -0.331
